Values joined by “and” are separate entries in the source; they are usually repeats but may differ in a detail not shown here. Identical values can stand only once. Inconclusive results are not listed. Active and inactive are the calls of the source. Unless noted, calls follow the shape of the dose curve; as a rule, active = well fitted curve in the direction sought with a large enough effect; inconclusive = small, poorly fitted or top-dose-only effect, or another doubt; inactive = no such curve, though single readings can be large; an effect the other way counts as inactive or inconclusive.

For experiment [1], the target named is Alpha-galactosidase A (Homo sapiens) (UniProt P06280). Put plainly: Counterscreen for Glucocerebrosidase Inhibitors: qHTS Assay for Human alpha-Galactosidase at pH 4.5 (AID 992). Also: 0% is about no effect. In outline: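 Human enzyme (2 nM) with 80 uM 4-methylumbelliferyl alpha-D-galactopyranoside in 50 mM citric acid, 0.005% Tween-20, pH 4.5, 20 min at room temperature. Compounds 0.7 nM–77 uM; fluorescence Ex 365/Em 440 after pH 10 stop; AC50 from Hill fits.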
Sequence of Alpha-galactosidase A (Homo sapiens) (P06280 whole entry, looked up): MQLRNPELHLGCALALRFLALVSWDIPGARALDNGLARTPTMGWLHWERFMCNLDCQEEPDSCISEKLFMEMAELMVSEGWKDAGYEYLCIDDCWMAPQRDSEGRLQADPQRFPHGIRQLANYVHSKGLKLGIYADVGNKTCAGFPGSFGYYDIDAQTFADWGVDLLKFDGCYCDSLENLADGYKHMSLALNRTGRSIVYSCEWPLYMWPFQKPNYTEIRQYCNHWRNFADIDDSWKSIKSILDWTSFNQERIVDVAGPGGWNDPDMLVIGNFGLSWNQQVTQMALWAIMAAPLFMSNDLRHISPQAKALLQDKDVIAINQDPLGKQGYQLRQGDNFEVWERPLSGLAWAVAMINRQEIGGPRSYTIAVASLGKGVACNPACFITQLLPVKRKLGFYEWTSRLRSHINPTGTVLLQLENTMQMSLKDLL

Experiment [2] deals with alpha-glucosidase (Oryza sativa, rice) (UniProt Q653V4). Put plainly: Counterscreen for Glucocerebrosidase Inhibitors: qHTS Assay for Rice alpha-Glucosidase at pH 5.0 (AID 997).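 Also: 0% = full activity with enzyme and -100% = basal without enzyme.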 In outline:
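Rice alpha-glucosidase (4 nM final) with 400 uM 4-methylumbelliferyl-alpha-D-glucopyranoside in citrate buffer pH 5.0, 20 min at room temperature, stopped at pH 10; fluorescence 365/440 nm, compounds 0.7 nM–77 uM, AC50 from Hill fits.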
On the technique in general: Counterscreens check selectivity or assay interference.

The nature of experiment [3]: qHTS Assay for Lipid Storage Modulators (AID 1519; calls by dose curve; as to activity change, negative = inhibition: % is scaled to controls: 0 for no effect and ±100 for the full control effect). As to conditions: Drosophila S3 cells, BODIPY lipid droplet/cell ratio, laser cytometry, cells loaded with oleic acid. In short, it runs like this:
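Cells seeded at 5,000 per well were treated with compounds over a concentration series and loaded with oleic acid (400 uM, as added). Lipid droplet fluorescence (488 nm excitation, 500-530 nm channel) was read by laser-scanning cytometry and normalized to 20 uM Triacsin C.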
On the technique in general: Quantitative high-throughput screening tests each substance at several concentrations.

The target in experiment [4] is DNA repair nuclease/redox regulator APEX1 (Homo sapiens) (UniProt P27695). Put plainly: qHTS Validation Assay for Inhibitors of the Human Apurinic/apyrimidinic Endonuclease 1 (APE1) (AID 1705;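 also: TAMRA fluorescence gain over two minutes as APE1 cuts a quenched THF abasic duplex; % is scaled to controls: 0 for no effect and ±100 for the full control effect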). In short, it runs like this:
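Read-out: TAMRA fluorescence (525 nm ex, 598 nm em) from cleavage of a quenched THF abasic-site duplex, 50 nM final; activity taken as intensity change between third and first of three reads 60 s apart.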

A short description of experiment [5]: Counterscreen for APE1 Inhibitors: Fluorescent Dye Displacement Validation Assay (AID 1707).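 Also: plate controls were ThO with dsDNA and no compound for no effect and ThO without dsDNA for full effect.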 In outline: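 Thiazole Orange (250 nM) bound to 50 nM TAMRA-labelled dsDNA with tetrahydrofuran abasic site; displacement by DNA-binding compounds lowers fluorescence. Buffer 50 mM Tris-HCl pH 7.5, 50 mM NaCl, 2 mM MgCl2, 0.01% Tween-20; endpoint read at 480/540 nm.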

The target in experiment [6] is Endonuclease 4 (Escherichia coli (strain K12)) (UniProt P0A6C1). Put plainly: Counterscreen for APE1 Inhibitors: qHTS Validation Assay for Inhibitors of Endonuclease IV (AID 1708). Also: % is scaled to controls: 0 for no effect and ±100 for the full control effect. In short, it runs like this:
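E. coli EndoIV at 2 nM final, preincubated 15 min at room temperature with compound, then 50 nM TAMRA/BHQ-2 THF abasic-site duplex added. Buffer: 50 mM Tris-HCl pH 7.5, 50 mM NaCl, 2 mM MgCl2, 1 mM DTT, 0.01% Tween-20. Kinetic fluorescence increase, third minus first read.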

Experiment [7] in a line: qHTS for differential inhibitors of proliferation of Plasmodium falciparum line 7G8 (AID 1815).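 Also: parasite growth measured after three days of incubation.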 Also: potency is read from the fitted curve at half-maximal effect.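 As to activity change, negative = inhibition: plate controls were vehicle wells for no effect and reference inhibitor wells for full effect.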
Experiment [8] is described as follows: qHTS for differential inhibitors of proliferation of Plasmodium falciparum line GB4 (AID 1816).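 Also: parasite growth measured after 72 h incubation.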 Also: potency is read from the fitted curve at half-maximal effect.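 As to activity change, negative = inhibition: 0% = vehicle DMSO and -100% = reference inhibitor.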 The following applies: Potency: Plasmodium falciparum GB4 proliferation inhibition.
Experiment [9] is described as follows: qHTS for differential inhibitors of proliferation of Plasmodium falciparum line W2 (AID 1883).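 Also: parasites grown with compound for 72 h before lysis and staining.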 Also: potency is read from the fitted curve at half-maximal effect.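 As to activity change, negative = inhibition: 0% = vehicle wells and -100% = control inhibitor wells.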 The following applies: Potency: Plasmodium falciparum W2 proliferation inhibition.
The nature of experiment [10]: qHTS for differential inhibitors of proliferation of Plasmodium falciparum line 3D7 (AID 1876).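 Also: parasite growth measured after three days of culture; 0% = vehicle wells and -100% = reference inhibitor wells.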
The nature of experiment [11]: qHTS for differential inhibitors of proliferation of Plasmodium falciparum line D10 (AID 1877).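 Also: parasites grown with compound for 72 h before DNA staining.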 Also: potency is read from the fitted curve at half-maximal effect.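 As to activity change, negative = inhibition: plate controls were vehicle wells for no effect and reference inhibitor wells for full effect.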
A short description of experiment [12]: qHTS for differential inhibitors of proliferation of Plasmodium falciparum line Dd2 (AID 1882). Also: nearly all actives have a fitted effect of over 65% in size. Also: potency is read from the fitted curve at half-maximal effect.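 As to activity change, negative = inhibition: plate controls were DMSO vehicle for no effect and 0.29 µM artemisinin for full effect.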 As to conditions: Potency: Plasmodium falciparum Dd2 proliferation inhibition. In outline:
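Dd2-infected erythrocytes (0.3% parasitemia, 2.5% hematocrit final) incubated with compound 72 h at 37 C, 5% CO2; lysed with saponin/Triton buffer containing SYBR Green I, incubated overnight in the dark, then read by fluorescence (485/535 nm). Normalized to 0.29 uM artemisinin and DMSO.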

Where [13] appears, read: measured here: cell count channel max response.
Where [14] appears, read: measured here: lipid channel max response.

Sequence of DNA repair nuclease/redox regulator APEX1 (Homo sapiens) (P27695 whole entry, looked up): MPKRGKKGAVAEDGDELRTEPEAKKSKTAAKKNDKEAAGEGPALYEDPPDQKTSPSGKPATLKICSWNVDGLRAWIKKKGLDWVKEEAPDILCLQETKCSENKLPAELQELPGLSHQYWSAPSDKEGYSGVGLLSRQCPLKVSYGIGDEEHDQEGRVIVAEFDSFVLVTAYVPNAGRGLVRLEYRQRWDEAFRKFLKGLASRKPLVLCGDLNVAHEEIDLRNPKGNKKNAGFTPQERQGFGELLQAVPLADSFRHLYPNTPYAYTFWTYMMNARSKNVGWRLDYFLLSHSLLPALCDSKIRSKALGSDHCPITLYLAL

Regarding `CN(C)CCCN1c2ccccc2Sc2ccccc21`, the call in experiment [1], in experiment [2] and in experiment [5] was inactive. Besides, the activity change, negative = inhibition in experiment [3] (at 25.7 µM (top of the series)) was 0.5% (inactive); in experiment [3] (at 57.5 µM (top of the series)), 7.75% (inactive) and 0.211% (inactive). The max response is -16.2% and -4.1% and -25% in experiment [3] (setting [13]); -14.8% and 2.83% and -21.3% in [3] (setting [14]). The Potency entry in experiment [4] and in experiment [6] was “inactive” in each case. Moreover, the Potency was 11.2 µM (active) in experiment [7], 10 µM (active) in [8] and 0.794 µM (active) in [9].

For the compound `NC/C=C/C(=O)O`, in experiment [3] (at 57.5 µM (top of the series)), the activity change, negative = inhibition was 6.98% (inactive). Further, the max response came to 5.6% in experiment [3] (setting [13]) and 13.9% in experiment [3] (setting [14]). Further, the Potency entry in experiment [4], in [6], in [7], in experiment [8], in experiment [10] and in experiment [11] was “inactive” throughout. The Potency result in [12] and in [9] was “inactive” in each case. Moreover, the outcome in experiment [5] was inactive.

For `CCN(CC)CCNC(=O)c1cc(S(C)(=O)=O)ccc1OC`, the compound was called inactive in experiment [1] and in experiment [2]. Also, the activity change, negative = inhibition was -2.02% (inactive) in experiment [3] (at 25.7 µM (top of the series)); 7.41% (inactive) and 1.69% (inactive) in [3] (at 57.5 µM (top of the series)). In addition, the max response in experiment [3] (setting [13]) was -4.82% and 19.9% and -18.4%; in [3] (setting [14]), -8.3% and 33.5% and -17.4%. For the same compound, the Potency result in [4], in experiment [7], in [8], in experiment [10], in [11] and in [12] was “inactive” throughout. Moreover, in experiment [9], the Potency entry is “inactive”.

With `CN(C)CCOC(=O)COc1ccc(Cl)cc1`, the compound was called inactive in [1], in experiment [2] and in [5]. Besides, the activity change, negative = inhibition was 0.143% (inactive) in experiment [3] (at 25.7 µM (top of the series)); 11.6% (inactive) and 1.09% (inactive) in experiment [3] (at 57.5 µM (top of the series)). Also, the max response in [3] (setting [13]) was 1.9% and 22.5% and -10.8%; in experiment [3] (setting [14]), 1.25% and 39.9% and -9.35%. The Potency result in experiment [4], in experiment [7], in experiment [10], in experiment [12] and in experiment [9] was “inactive” in each case.

Turning to `CC1=NS(=O)(=O)c2cc(Cl)ccc2N1`, the compound was classed as inactive in experiment [1], in experiment [2] and in [5]. The activity change, negative = inhibition in [3] (at 25.7 µM (top of the series)) is 4.02% (inactive); in experiment [3] (at 57.5 µM (top of the series)) it was 14.6% (inactive). The max response was 8.52% and 9.84% in experiment [3] (setting [13]); 14.7% and 27.6% in experiment [3] (setting [14]). Besides, the Potency entry in experiment [4], in experiment [6], in experiment [7], in experiment [8], in experiment [10] and in experiment [11] was “inactive” each time. Further, the Potency result in experiment [12] and in [9] was “inactive” in each case.

In the case of `c1cnc(N2CCN(Cc3ccc4c(c3)OCO4)CC2)nc1`, the outcome in experiment [1], in experiment [2] and in experiment [5] was inactive. Also, the activity change, negative = inhibition in experiment [3] (at 25.7 µM (top of the series)) was 3.16% (inactive); in [3] (at 57.5 µM (top of the series)), 2.74% (inactive). The max response in [3] (setting [13]) was -1.42% and -12.3%; in [3] (setting [14]), 3.03% and -8.1%. Moreover, the Potency result in [4], in experiment [6], in experiment [7], in experiment [10], in experiment [11] and in [12] was “inactive” each time.

As to `CN(C)CCCN1c2ccccc2Sc2ccc(C(F)(F)F)cc21`, the call in experiment [1], in experiment [2] and in experiment [5] was inactive. In addition, the activity change, negative = inhibition in experiment [3] (at 25.7 µM (top of the series)) is -1.52% (inactive); in experiment [3] (at 57.5 µM (top of the series)), 3.48% (inactive). The max response was -5.7% and 9.08% in experiment [3] (setting [13]); -9.54% and 14.3% in experiment [3] (setting [14]). Moreover, the Potency entry in experiment [4] and in experiment [6] was “inactive” each time. Further, the Potency in experiment [7] was 8.91 µM (active); in [8], 11.2 µM (active); in experiment [11], 11.2 µM (active); in experiment [12], 11.2 µM (active); in experiment [9], 7.08 µM (active).

For `CC[N+](C)(C)c1cccc(O)c1`, the compound was classed as inactive in experiment [1], in [2] and in experiment [5]. Moreover, the activity change, negative = inhibition in [3] (at 25.7 µM (top of the series)) was 1% (inactive); in [3] (at 57.5 µM (top of the series)), 8.9% (inactive) and 0.601% (inactive). The max response in experiment [3] (setting [13]) was 22.3% and 9.17% and -28.2%; in [3] (setting [14]), 23.6% and 20.6% and -27.6%. The Potency entry in experiment [4], in [6], in experiment [7], in experiment [8], in experiment [12] and in experiment [9] was “inactive” each time.
